Out of some 5,600 compounds screened, about 390 (7%) showed an effect of 50% or more. Many of the other results were omitted from the sample, so strong results are more common in it than they were. Non-standard residues stand in square brackets, D forms with d. Residues, ends and D or L forms follow the SMILES beside them. dPhe(4-Cl) = N[C@H](Cc1ccc(Cl)cc1)C(=O)O; d2Nal = N[C@H](Cc1ccc2ccccc2c1)C(=O)O; dCit = NC(=O)NCCC[C@@H](N)C(=O)O; d3Pal = N[C@H](Cc1cccnc1)C(=O)O
Assays:
[1] = biological target: T1, Protein deacetylase HDAC6 (Homo sapiens) (UniProt Q9UBN7); settings: at 10 µM
T1 sequence (whole entry): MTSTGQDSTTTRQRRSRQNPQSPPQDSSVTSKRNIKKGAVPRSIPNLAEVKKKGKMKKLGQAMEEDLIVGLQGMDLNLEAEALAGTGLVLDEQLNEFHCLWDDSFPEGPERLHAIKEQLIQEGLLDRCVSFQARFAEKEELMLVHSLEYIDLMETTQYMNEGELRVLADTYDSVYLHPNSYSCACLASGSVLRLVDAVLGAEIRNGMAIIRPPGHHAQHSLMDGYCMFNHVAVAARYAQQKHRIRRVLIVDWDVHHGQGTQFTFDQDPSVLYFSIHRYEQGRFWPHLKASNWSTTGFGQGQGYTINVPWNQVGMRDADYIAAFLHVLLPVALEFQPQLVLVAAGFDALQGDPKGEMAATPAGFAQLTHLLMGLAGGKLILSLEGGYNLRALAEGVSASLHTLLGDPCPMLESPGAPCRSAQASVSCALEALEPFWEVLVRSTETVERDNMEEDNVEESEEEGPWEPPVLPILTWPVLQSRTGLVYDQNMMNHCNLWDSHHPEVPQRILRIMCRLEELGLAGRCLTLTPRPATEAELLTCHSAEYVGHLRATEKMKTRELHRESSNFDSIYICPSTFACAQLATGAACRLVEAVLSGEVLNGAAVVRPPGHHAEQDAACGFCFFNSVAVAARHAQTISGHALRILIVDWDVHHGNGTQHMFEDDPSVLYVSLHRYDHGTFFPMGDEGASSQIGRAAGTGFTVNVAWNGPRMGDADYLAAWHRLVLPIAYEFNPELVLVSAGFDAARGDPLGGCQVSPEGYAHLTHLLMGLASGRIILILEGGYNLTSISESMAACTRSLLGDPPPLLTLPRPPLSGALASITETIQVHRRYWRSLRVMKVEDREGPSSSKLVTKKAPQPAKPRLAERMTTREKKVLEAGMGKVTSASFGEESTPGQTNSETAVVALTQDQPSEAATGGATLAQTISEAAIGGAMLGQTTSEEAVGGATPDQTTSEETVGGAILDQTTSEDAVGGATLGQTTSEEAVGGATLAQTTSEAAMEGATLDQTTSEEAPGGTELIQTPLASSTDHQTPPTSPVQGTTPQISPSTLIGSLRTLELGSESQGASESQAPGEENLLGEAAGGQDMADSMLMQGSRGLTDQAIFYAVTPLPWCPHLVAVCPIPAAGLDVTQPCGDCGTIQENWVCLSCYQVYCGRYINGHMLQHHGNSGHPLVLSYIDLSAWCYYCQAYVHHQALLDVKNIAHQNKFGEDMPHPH

[2] = biological target: Protein deacetylase HDAC6 (Homo sapiens) (UniProt Q9UBN7); settings: at 10 µM; remark: listed apart in the source

Row | Molecule | inhibition [1] [%] | inhibition [2] [%]
1 | Cc1[nH]c(/C=C2\C(=O)Nc3ccc(F)cc32)c(C)c1C(=O)NC[C@H](O)CN1CCOCC1 | 34 | 
2 | CCCC(=O)Nc1ncnc2c1ncn2C1O[C@@H]2COP(=O)(O)O[C@H]2[C@H]1OC(=O)CCC (stereo not given in full) | 3.41 | 
3 | NC(=O)Nc1cc(-c2cccc(F)c2)sc1C(=O)N[C@H]1CCCNC1 | 8.78 | 
4 | CCN(c1cc(C#CCN2CCOCC2)cc(C(=O)NCc2c(C)cc(C)[nH]c2=O)c1C)[C@H]1CC[C@H](N(C)CCOC)CC1 | -8.25 | 
5 | C[n+]1cccc(C(=O)[O-])c1 | 7.12 | 
6 | N#Cc1cccc(-c2nc(-c3cccnc3)no2)c1 | 19.8 | 
7 | COc1cc(C[C@H](C)[C@H](C)Cc2ccc3c(c2)OCO3)ccc1O | 0.28 | 
8 | CCCCC/C=C\C/C=C\C/C=C\CCCCC(=O)O | 20.4 | 
9 | N#CC(c1ccnc(OCc2ccc(CN3CCOCC3)cc2)n1)c1nc2ccccc2s1 (stereo not given) | 73.7 | 
10 | CYANOCOBALAMIN, CHEMBL2110563 |  | -2.71
11 | COc1ccc2[nH]c(SCc3ncc(C)c(OC)c3C)nc2c1 | 62.8 | 
12 | O=C1Nc2ccccc2/C1=C1/Nc2ccccc2/C1=N\O | 100 | 
13 | CC(=O)Oc1ccccc1C(=O)Oc1ccccc1C(=O)O | 41 | 
14 | CC1OC1P(=O)(O)O (stereo not given) | -9.26 | 
15 | CCc1cnc(N2CCC(c3nc(COc4ccc(-n5cnnn5)cc4)cs3)CC2)nc1 | 14.7 | 
16 | O=C(Nc1ccc(Cl)cc1)Nc1cccc(-c2cccc(N3CCCC3)n2)c1 | 20.6 | 
17 | C=C1NC[C@H](O)[C@@H](C(=O)O)N1 | -0.94 | 
18 | O=c1c(O[C@@H]2O[C@H](CO)[C@H](O)[C@H](O)[C@H]2O)c(-c2ccc(O)c(O)c2)oc2cc(O)cc(O)c12 | 28.9 | 
19 | Cc1c(-c2ccccc2)oc2c(C(=O)OCCN3CCCCC3)cccc2c1=O | 11.8 | 
20 | COc1cc2ncc(-c3ccccc3)nc2cc1OC | 97.8 | 
21 | CCOc1ccc(C(=O)OCCN(CC)CC)cc1 | 4.93 | 
22 | Cc1ccc(S(N)(=O)=O)cc1 | -0.54 | 
23 | Cc1cc(O)c2c(c1)C(=O)c1cccc(O)c1C2=O | 82.4 | 

Row | Molecule | inhibition [1] [%] | inhibition [2] [%]
24 | c1ccc(Oc2nc3ncnc-3c(NC3CCCCC3)[nH]2)cc1 | -6.25 | 
25 | CCCN[C@H]1CCc2nc(N)sc2C1 | 14.3 | 
26 | CC(C)(C)c1ccc(-c2nc3c(N4CCN(Cc5ccc6nccnc6c5)CC4)cccc3[nH]2)cc1 | 110 | 
27 | Nc1nncs1 | 6.15 | 
28 | Cn1nc(-c2ccc(C(F)(F)F)cc2)nc2c(=O)n(C)c(=O)nc1-2 | 12.3 | 
29 | CN[C@@H]1[C@H](OC2[C@H](O[C@H]3[C@H](O)[C@@H](O)[C@H](N=C(N)N)[C@@H](O)[C@@H]3N=C(N)N)O[C@@H](C)[C@]2(O)C=O)O[C@@H](CO)[C@H](O)[C@H]1O (stereo not given in full) | 17.6 | 
30 | O=C1c2ccccc2-c2n[nH]c3cccc1c23 | 88.8 | 
31 | CSC[C@H](N)C(=O)O | 15.3 | 
32 | O=C(O)CCCN1C(=O)c2cccc3cccc(c23)C1=O | -3.55 | 
33 | CC1=NN(c2ccccc2)C(=O)C1 | -9.97 | 
34 | Cc1cc(-c2nc3cc(F)ccc3s2)ccc1NC(=O)[C@@H](N)CCCCN | 28.4 | 
35 | BLEOMYCIN SULFATE, CHEMBL6067493 |  | 23.1
36 | COc1cc(CN(CCN)C(=O)c2cccs2)ccc1OCc1ccccc1 | -2.87 | 
37 | Oc1cc(O)cc(O)c1 | 18.2 | 
38 | CN(C)c1ccc2c(c1)Sc1cc(N(C)C)ccc1N2 | 66.8 | 
39 | Nc1nc(NC[C@H]2CC[C@H](CNS(=O)(=O)c3cccc4ccccc34)CC2)nc2ccccc12 | 9.28 | 
40 | FLUPENTIXOL, CHEMBL6066864 |  | 88.9
41 | CC(=O)N[C@H](Cc1ccc2ccccc2c1)C(=O)N[C@H](Cc1ccc(Cl)cc1)C(=O)N[C@H](Cc1cccnc1)C(=O)N[C@@H](CO)C(=O)N[C@@H](Cc1ccc(O)cc1)C(=O)N[C@H](CCCNC(N)=O)C(=O)N[C@@H](CC(C)C)C(=O)N[C@@H](CCCNC(=N)N)C(=O)N1CCC[C@H]1C(=O)N[C@H](C)C(N)=O (Ac-[d2Nal][dPhe(4-Cl)][d3Pal]SY[dCit]LRP[dA]-NH2) | 30.9 | 
42 | COc1ccc(S(=O)(=O)Nc2cccnc2Nc2ccc(O)cc2)cc1 | 34.3 | 
43 | CC(C)n1nc(C#Cc2ccccc2)c2c(N)ncnc21 | 19 | 
44 | O=C(/C=C/c1ccc(O)c(O)c1)c1ccc(O)cc1O | 97.5 | 
45 | CC(=O)C(=Cc1cc(O)c(O)c([N+](=O)[O-])c1)C(C)=O | 13.4 | 
